Screen size: about 5,500 compounds; about 2,000 (36%) were called active. Another 18% or so got no clear call; they are omitted. Rule as the data show it: active = normalized growth mostly below about 0.91 (no sharp cut-off); inconclusive = no clear call, values can overlap the other calls; inactive = mostly above about 0.92. The list shows a part of the results.
Test: chemical genetic growth profiling, strain panel (AID 1159580);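 also: tested at 20 µM; growth read once vehicle control cultures reached saturation at 30 °C; 1 = growth at the plate median or of vehicle wells; lower values mean less growth of the strain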
Conditions: S. cerevisiae deletion strains, growth OD

Measured: normalized growth

COc1ccc2c(c1)CCC1C2CCC2(C)C1C[C@@H](O)C2O (stereo not given in full)
inactive: locus YAL013W, strain DEP1, active compounds read low 1 | locus YAL021C, strain ccr4, active compounds read low 0.947 | locus YAL030W, strain snc1, active compounds read low 1 | locus YBL061C, strain skt5, active compounds read low 1 | locus YBR009C, strain hhf1, active compounds read low 0.917 | locus YBR021W, strain FUR4, active compounds read low 1.08 | locus YBR023C, strain chs3, active compounds read low 0.988 | locus YBR171W, strain sec66, active compounds read low 0.983 | locus YBR229C, strain ROT2, active compounds read low 1.02 | locus YBR231C, strain swc5, active compounds read low 1.01 | locus YBR279W, strain paf1, active compounds read low 0.992 | locus YCL011C, strain gbp2, active compounds read low 0.977 | locus YCL016C, strain dcc1, active compounds read low 0.949 | locus YCL029C, strain bik1, active compounds read low 0.993 | locus YCL061C, strain MRC1, active compounds read low 0.985 | locus YCL069W, strain vba3, active compounds read low 1 | locus YCR088W, strain abp1, active compounds read low 0.998 | locus YDL005C, strain med2, active compounds read low 1.01 | locus YDL035C, strain GPR1, active compounds read low 0.962 | locus YDL040C, strain nat1, active compounds read low 0.993 | locus YDL074C, strain BRE1, active compounds read low 0.95 | locus YDL101C, strain DUN1, active compounds read low 1.02 | locus YDL134C, strain PPH21, active compounds read low 0.952 | locus YDL185W, strain tfp1, active compounds read low 0.992 | locus YDL192W, strain arf1, active compounds read low 0.997 | locus YDR001C, strain nth1, active compounds read low 1.01 | locus YDR069C, strain doa4, active compounds read low 0.992 | locus YDR101C, strain arx1, active compounds read low 0.987 | locus YDR137W, strain rgp1, active compounds read low 0.854 | locus YDR150W, strain NUM1, active compounds read low 1.01 | locus YDR159W, strain sac3, active compounds read low 0.966 | locus YDR162C, strain NBP2, active compounds read low 0.978 | locus YDR195W, strain ref2 1.1 | locus YDR297W, strain sur2, active compounds read low 1 | locus YDR318W, strain mcm21, active compounds read low 0.991 | locus YDR334W, strain swr1, active compounds read low 1 | locus YDR335W, strain msn5, active compounds read low 0.997 | locus YDR388W, active compounds read low 0.99 | locus YDR502C, strain sam2, active compounds read low 0.997 | locus YEL003W, strain gim4, active compounds read low 0.992 | locus YEL037C, strain rad23, active compounds read low 1 | locus YEL061C, strain CIN8 (second series), active compounds read low 1.01 | locus YEL061C, strain CIN8, active compounds read low 1.01 | locus YER015W, strain faa2, active compounds read low 0.996 | locus YER016W, strain bim1, active compounds read low 0.979 | locus YER110C, active compounds read low 0.983 | locus YER111C, strain swi4, active compounds read low 0.984 | locus YER155C, strain BEM2, active compounds read low 1.02 | locus YER167W, strain BCK2, active compounds read low 0.999 | locus YFR010W, strain ubp6, active compounds read low 1 | locus YGL078C, strain dbp3, active compounds read low 0.997 | locus YGL086W, strain mad1, active compounds read low 0.991 | locus YGL167C, strain pmr1, active compounds read low 1 | locus YGL173C, strain kem1, active compounds read low 0.949 | locus YGL227W, strain vid30, active compounds read low 1 | locus YGL240W, strain doc1, active compounds read low 0.944 | locus YGL248W, strain PDE1, active compounds read low 1 | locus YGR135W, strain pre9, active compounds read low 0.961 | locus YGR252W, strain gcn5, active compounds read low 0.774 | locus YHR013C, strain ard1, active compounds read low 0.906 | locus YHR027C, strain rpn1, active compounds read low 1.01 | locus YHR030C, strain SLT2, active compounds read low 1.01 | locus YHR079C, strain IRE1 (second series), active compounds read low 0.992 | locus YHR094C, strain hxt1, active compounds read low 0.992 | locus YHR129C, strain ARP1, active compounds read low 1.01 | locus YHR142W, strain chs7, active compounds read low 0.925 | locus YHR200W, strain rpn10, active compounds read low 0.993 | locus YIL066C, strain RNR3, active compounds read low 0.98 | locus YIL073C, strain SPO22, active compounds read low 0.91 | locus YIL125W, strain kgd1, active compounds read low 1 | locus YIR030C, strain dcg1, active compounds read low 0.991 | locus YJL092W, strain hpr5, active compounds read low 0.998 | locus YJL095W, strain BCK1 (second series), active compounds read low 0.981 | locus YJL095W, strain BCK1, active compounds read low 0.944 | locus YJL115W, strain asf1, active compounds read low 0.995 | locus YJL129C, strain trk1, active compounds read low 0.915 | locus YJL134W, strain LCB3, active compounds read low 1.02 | locus YJL154C, strain vps35, active compounds read low 1.02 | locus YJL168C, strain set2, active compounds read low 0.994 | locus YJL187C, strain SWE1 (second series), active compounds read low 1
active: locus YAL026C, strain drs2, active compounds read low 0.83 | locus YDR392W, strain spt3, active compounds read low 0.685 | locus YER155C, strain BEM2 (second series), active compounds read low 0.715 | locus YGL253W, strain hxk2, active compounds read low 0.903 | locus YJL164C, strain tpk1, active compounds read low 0.907
